TWEAK-Fn14 inh – inhibitors of TWEAK-Fn14 interaction signaling. TWEAK-stimulated Fn14 reporter cells, luciferase luminescence, 8 h. inhibition, % at 10 µM. 2% of 360,000 active. AID 1159606; in the data active = inhibition above about 50%
Peg3 prom inh – Peg3 promoter activity inhibition; inhibition, % at 20 µM; 1.7% of 360,000 active; HeLa PEG-Prom luciferase reporter, luminescence, overnight;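 active = inhibition of at least 50% at 20 µM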
CF NFkB block – cystic fibrosis NF-kB activation inhibition | KKLEB NF-kB-GFP reporter, PAF-induced, GFP fluorescence overnight | 0.86% of 360,000 active | inhibition, % at 5 µM;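 active = at least 50% inhibition at 5 µM, scaled per plate between neutral and stimulator controls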;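 note: PAF is a Pseudomonas aeruginosa culture filtrate used as stimulus; plate controls were PAF-stimulated DMSO wells for no effect and unstimulated DMSO wells for full effect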
KKLEB cytotox – CF airway cell cytotoxicity counter-screen; KKLEB CF airway cells viability, ATPlite luminescence, overnight; stronger effect = lower value; cells stimulated with P. aeruginosa culture filtrate; activity change (cytotoxicity), % at 5 µM; 0.36% of 360,000 active; AID 602141;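 active = corrected activity change at or below -50% at 5 µM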
HIF-2a block – inhibitors of HIF-2a; 786-0 RCC cells HIF-2a reporter, luciferase luminescence, overnight; inhibition, % at 18.8 µM; 0.72% of 360,000 active; AID 624352;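 active = inhibition of the luminescence signal of 40% or more relative to plate controls, in a single-dose primary screen at 18.75 µM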
TROY signal inh – TROY signaling inhibition. AID 1347056. 0.98% of 360,000 active. inhibition, % at 10 µM. Q293 LMP1-TROYcd NF-kB luciferase reporter, 4 h;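 active = compounds whose plate-normalised and pattern-corrected inhibition of the luciferase reporter signal at the single screening dose is 50% or more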
An asterisk follows results filed as active; / = no result given. In the library only some 4% were active in any assay of this set; here they are far more common.

SMILES | TWEAK-Fn14 inh | Peg3 prom inh | CF NFkB block | KKLEB cytotox | HIF-2a block | TROY signal inh
O=C(Nc1ccc2c(c1)OCO2)Nc1ccc2c(c1)OCO2 | -30 | -244 | 4 | 0 | -214 | -41
CCCOC(=O)c1ccc(NC(=O)/C=C/c2cccs2)cc1 | 32 | -193 | -10 | 0 | -165 | 56*
O=[N+]([O-])c1cc(S(=O)(=O)N2CCCC2)ccc1N/N=C1/CCCc2ccccc21 | 64* | 0 | 17 | -15 | 14 | 18
O=C(Nc1ccc(-c2nc3ccc(NC(=O)c4cccs4)cc3[nH]2)cc1)c1cccs1 | -127 | 66* | 7 | -8 | 15 | -1
CC1Cc2ccccc2N1C(=O)c1cc2sccc2n1Cc1ccc(F)cc1 (stereo not drawn) | 17 | 54* | 17 | -7 | 20 | 4
Cc1cccc(/C=C2\CCC(=C3SCCCS3)C2=O)c1 | 75* | 16 | -15 | -64* | 8 | /
CCC(=NNS(=O)(=O)c1ccc(C)cc1)c1ccc(OC)c(C)c1 | -25 | 5 | 18 | -18 | 6 | -10
COc1cccc(CNc2nc3cc(C(C)=C(C)C)sc3c(=O)n2C)c1 | 4 | -9 | 1 | 2 | -3 | 3
Cn1c(C(=O)O)c(CC(=O)Nc2ccc3c(c2)OCCO3)c2ccccc21 | 92* | -138 | 7 | 0 | 29 | 77*
Cc1ccc(NC(=O)C(OC(=O)c2cnc(C)cn2)c2ccccc2)c([N+](=O)[O-])c1 (stereo not drawn) | -19 | -21 | -26 | 6 | -27 | -6
COc1cccc(C=C(C(C)=O)C(=O)c2ccccc2)c1 | 51* | / | / | / | 17 | 14
CSc1ncccc1C(=O)OCC(=O)NCCc1ccccc1 | -8 | -11 | -5 | 1 | -1 | -17
Cc1ccnc(NC(=O)CCC(=O)c2cccs2)c1 | 92* | 21 | 0 | -26 | 51* | 68*
COc1ccc(-c2c(C#Cc3ccsc3)c3cc(-c4cccc5[nH]ccc45)ccc3n2C)cc1 | -15 | -4 | -6 | 1 | -3 | 22
O=C(Cn1nnc(-c2ccc(CN3CCOCC3)cc2)n1)Nc1nc(-c2ccccc2)cs1 | 14 | -38 | -24 | -51* | -112 | 32
O=c1[nH]c(Nc2ccccn2)cc2ccccc12 | 13 | -279 | 9 | 1 | -247 | -15
COc1cc(OC)cc(C(=O)NC(C(=O)Nc2ccc3c(c2)OCCO3)C(C)C)c1 (stereo not drawn) | 56* | -102 | 42 | -20 | -26 | 52*
CCOC(=O)c1c(C)n(C)c2ccc(OCC(O)CNCCc3ccccc3)cc12 (stereo not drawn) | -9 | 38 | 31 | -22 | 0 | 3
N#C/C(=C(/O)COC(=O)CCCNC(=O)c1ccc(Cl)cc1)c1nc2ccccc2[nH]1 | -56 | 0 | 5 | -15 | 5 | -5
Cc1c(C(=O)O/N=C(\N)c2ccccn2)cccc1[N+](=O)[O-] | 67* | -20 | -29 | 1 | -180 | -15
CC(OC(=O)Cc1ccccc1[N+](=O)[O-])C(=O)NC(=O)NC1CCCCC1 (stereo not drawn) | -18 | 9 | 8 | 7 | -4 | 17
COc1cccc(C2=Cc3ccc(F)cc3C(CC(C)=O)N2c2ccc(C#CC3(O)CCCCC3)cc2)c1 (stereo not drawn) | 65* | / | / | / | 6 | -4
CC1Cc2ccccc2N1C(=O)c1cc2c(=O)n3ccccc3nc2n1C (stereo not drawn) | 53* | 46 | 42 | -10 | -44 | -14
COc1cccc(/C=C2\SC(=S)N(CCCC(=O)N3CCCCC3CCO)C2=O)c1 (stereo not drawn) | 32 | 64* | 7 | -4 | 69* | 10
O=c1cc(CCl)[nH]c2nc3ccccc3n12 | 21 | 13 | -11 | 15 | -9 | 11
SMILES | TWEAK-Fn14 inh | Peg3 prom inh | CF NFkB block | KKLEB cytotox | HIF-2a block | TROY signal inh
C[C@@H]1CN([C@@H](C)CO)C(=O)c2cc(NC(=O)c3ccccc3)ccc2O[C@@H](C)CCCCO[C@@H]1CN(C)S(=O)(=O)c1ccc(F)cc1 | 15 | 0 | 5 | 2 | 3 | -2
O=C(c1ccco1)N1CCN(C(=O)C2CCCc3c2[nH]c2ccc(Cl)cc32)CC1 (stereo not drawn) | 66* | 24 | -23 | 5 | -9 | /
COC(=O)CCCn1c(C)cc(C(=O)CCl)c1C | 13 | 51* | 23 | 21 | 21 | 9
CCN=c1scc(-c2ccc(F)cc2)n1/N=C/c1ccccn1 | 24 | -306 | -8 | -25 | -349 | -21
CCOc1c(Cl)cc(CNc2ccc(N3CCCC3)cc2)cc1OC | 56* | -53 | 19 | -9 | 9 | -5
COc1ccc(CCNc2cc(C)[nH]c(=O)c2)cc1OC | 5 | -13 | -14 | 3 | 5 | -2
CN=c1scc(C)n1/N=C/c1ccc(O)cc1O | 64* | -96 | -8 | -13 | -49 | -24
CN1CCCC(CN2c3ccccc3Sc3ccccc32)C1 (stereo not drawn) | 19 | -10 | 8 | 0 | -4 | -18
COc1ccccc1-n1cc2c([N+](=O)[O-])cc([N+](=O)[O-])cc2n1 | 51* | -43 | -34 | 9 | -11 | -32
Nc1nc(Nc2ccccc2)nc2ccccc12 | 40 | -202 | -5 | -22 | -143 | -13
Nc1c(C(=O)Nc2ccccc2)nnn1-c1ccc2c(c1)OCCO2 | 56* | -166 | 6 | -3 | -124 | 32
O=C(CCl)N1CCN(S(=O)(=O)c2ccc3c(c2)CCC3)CC1 | 11 | 50* | -23 | -16 | 25 | 9
c1ccc(-c2nc(SCc3nc4ccccc4[nH]3)c3oc4ccccc4c3n2)cc1 | -3 | 1 | -4 | 6 | -13 | -24
CC(=O)N1c2ccc(Cl)cc2C2C=CCC2C1c1cccc2ccccc12 (stereo not drawn) | 50 | 66* | 35 | -18 | 17 | 24
C/C(=N\Nc1nc2ccccc2s1)c1ccc(Br)s1 | 51* | -86 | -3 | -15 | -127 | 31
COc1ccccc1-c1c(C)nn2c(-c3ccccc3)cc(C)nc12 | 26 | 20 | 6 | -7 | 0 | 29
O=C1/C(=C/c2ccc(C(=O)O)cc2)CCC/C1=C\c1ccc(C(=O)O)cc1 | -8 | 4 | 3 | 6 | 6 | 9
CCCCCc1cc(=O)oc2c(C(CCN3CCCCC3)c3ccc4c(c3)OCO4)c(OC)cc(OC)c12 (stereo not drawn) | -21 | 96* | 13 | -11 | 13 | 12
O=C(O)CCN1C(=O)/C(=C\c2ccncc2)SC1=S | 34 | 14 | 17 | 0 | 15 | 11
O=C(CCNC(=O)c1ccccc1Cl)Nc1nc(-c2ccc3ccccc3c2)cs1 | 53* | -1 | -14 | -15 | -28 | 34
CC(C)CNC(=O)C1(C)CCCN1Cc1ccccc1OC(F)F (stereo not drawn) | 6 | 19 | 14 | -6 | 17 | 4
O=[N+]([O-])c1ccc(O)c(/C=N\N=C2c3ccccc3-c3ccccc32)c1 | 49 | 22 | 48 | -51* | -34 | -4
Cc1ccc(-c2c(C#N)c(N)n(-c3ccccc3C)c(=O)c2C#N)cc1 | -5 | 2 | 10 | -3 | 4 | -18
COC(=O)c1cc(S(=O)(=O)N2CCN(c3ccc(C(C)=O)cc3)CC2)cn1C | 13 | -6 | -24 | 1 | 6 | -6
CN1CCN(CCCNC(=O)c2ccc(/C=C3\Sc4ccccc4N(Cc4ccc(F)cc4)C3=O)cc2)CC1 | -53 | 104* | -4 | -14 | -4 | -11
